In PubChem BioAssay AID504415 (Broad Institute, 2011):
Entries with a potency or affinity are not part of this list. Records with an inconclusive call do not appear. Active and inactive are the calls of the source.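 How the source made its calls: active means compound lowering the signal whose fitted half-maximal concentration is at most ten times its top tested dose; inconclusive means flat curve with 30 to 70% loss, or poor fit; inactive means the rest.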

Assay: viability loss in Mcl1-dependent HMC-1-8 cells, dose response, selectivity assay for A1 inhibitor project, cell-based, luminescence, dry powder (AID 504415)
Conditions: HMC-1-8 (Mcl1-dependent) viability, Glo luminescence, 24 h; series mostly up to 35 µM; activity change, negative = viability loss: at the top concentration

SMILES	activity change, negative = viability loss
Cc1ccc(Nc2c([N+](=O)[O-])c(=O)n(C)c3ccccc23)cc1	5.87% (inactive)
O=c1oc2ccccc2c(Cl)c1[N+](=O)[O-]	23.9% (inactive)
Cc1ccc(Nc2c([N+](=O)[O-])c(=O)oc3ccccc23)cc1	10.5% (inactive)
CCOC(=O)N1CCN(c2c([N+](=O)[O-])c(=O)n(C)c3ccccc23)CC1	8.34% (inactive)
Cn1c(=O)c([N+](=O)[O-])c(Oc2ccccc2)c2ccccc21	12.5% (inactive)
